Measured values reported in PubChem BioAssay AID449762 (Southern Research Specialized Biocontainment Screening …, 2010).
Among all 330,000 compounds or so, about 1,900 (0.58%) were called active. Not shown: some 4% with an inconclusive outcome. Only a sample is shown. Entries with a potency or affinity are not part of this list. Unmarked numbers belong to inactive results. Rule as the data show it: inconclusive = inhibition above about 70% without an active follow-up result; inactive = below that.

Assay: M. tuberculosis growth inhibition, HTS (AID 449762);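 also: bacterial growth assessed after seven days of incubation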
Settings: M. tuberculosis H37Rv growth inhibition, 7H9 media; at 25 µM; hits give high values

| Compound | inhibition |
| --- | --- |
| O=C(CN1C(=O)COc2ccccc21)c1cccc(Cl)c1 | 1.54% |
| CCCN=C1CC(C)(C)CC(=O)/C1=C(/O)CCC | -3.03% |
| CCCCN=C1CC(C)(C)CC(=O)/C1=C(/O)CCC | -2.63% |
| CC(=O)Nc1ccc(C(=O)NNC(=O)C2CC2)cc1 | -9.13% |
| Cc1ccccc1[N+](=O)[O-] | -10.8% |
| O=[N+]([O-])c1cccc2c([N+](=O)[O-])cccc12 | 9.13% |
| COc1cccc(CN(C)CC(=O)NCc2ccc(C)cc2)c1 | 7.23% |
| NNC(=O)CN1C(c2ccc(Cl)cc2)=Nc2ccc(Br)cc2C1c1ccccc1 (stereo unspecified) | 0.4% |
| COC(=O)CN1C(c2ccccc2)=Nc2ccc(Cl)cc2C1c1ccccc1 (stereo unspecified) | 55.5% |
| CCCCCC(=O)Nc1cccc(C2=NOC3(C2)C[C@@H](C(N)=O)N(C(=O)c2ccc(Cl)cc2)C3)c1 (stereo partly specified) | -9.42% |
| CCOc1ccc2nc(NC(=O)C3CCCN(S(=O)(=O)c4cccs4)C3)sc2c1 (stereo unspecified) | 58.9% |
| COc1ccc2nc(NC(=O)C3CCN(S(=O)(=O)c4cccs4)CC3)sc2c1 | -5.35% |
| O=C(NCC1CCCN1S(=O)(=O)c1cccs1)C(=O)Nc1cccc(F)c1 (stereo unspecified) | -3.47% |
| CC(C)Cc1nc(SCC(=O)N2CCCC2)c2c(=O)n(C)c(=O)n(C)c2n1 | 5.69% |
| CC(=O)NCc1cc(-c2ccc(Cl)cc2)no1 | -6.41% |
| O=S(=O)(NCc1cc(-c2ccc(Cl)cc2)no1)c1ccc(Cl)cc1 | -3.48% |
| COc1ccc(C2CC(C)=NN2C=O)cc1OC (stereo unspecified) | -23.4% |
| C=CCC1(CC=C)CCCN1C(=O)c1cc(COc2ccc(F)c(F)c2)on1 | 11.7% |
| O=C(c1cc(COc2ccc(-n3cncn3)cc2)on1)N1CCCC1 | 2.05% |
| COc1ccccc1C1=NOC(C)(c2nnc(Cc3ccccc3)o2)C1 (stereo unspecified) | -2.16% |
| Cc1ccc2oc(=O)c3cnn(CC(=O)N(CCN(C)C)Cc4ccco4)c3c2c1 | -9.56% |
| Cn1c(SCC(=O)NCC2CCCO2)ncc(C(=O)Nc2ccc(F)cc2)c1=O (stereo unspecified) | 67.5% |
| Cn1c(SCC(=O)NCC2CCCO2)ncc(C(=O)Nc2ccccc2)c1=O (stereo unspecified) | 54.1% |

| Compound | inhibition |
| --- | --- |
| COC(=O)c1ccc2c(=O)[nH]c(CSc3nc(-c4ccc(F)cc4)cs3)nc2c1 | -1.24% |
| COC(=O)c1ccc2c(=O)[nH]c(CCl)nc2c1 | 37.7% |
| COc1cc(OC)c(-c2nc3c[n+](CC(=O)c4ccccc4)ccc3n2C)cc1OC | -1.07% |
| COc1cc(-c2nc3c[n+](CC(=O)c4ccccc4)ccc3n2C)cc(OC)c1OC | 3.76% |
| Cc1ccc(-c2nc3ncccn3c2Nc2ccc3c(c2)OCCO3)o1 | 3.72% |
| Cc1ccc(-c2nc3ncccn3c2Nc2ccc3c(c2)OCO3)o1 | 3.61% |
| CCOc1ccc(NS(=O)(=O)c2cc(C(=O)N3CCCC3)ccc2Cl)cc1 | 5.65% |
| Cc1ccc(NC(=O)c2ccc(OCC3CCCO3)cc2)nc1 (stereo unspecified) | 16.9% |
| Oc1ccc(C[C@H]2CNCCN2CC2CCCCC2)cc1 | 7.27% |
| Oc1ccc(C[C@@H]2CNCCN2CC2CCCCC2)cc1 | -3.4% |
| CCOC(=O)c1cc(-c2ccc3c(c2)OCCO3)n[nH]1 | -1.75% |
| OCCN(CCCn1c(-c2ccncc2)nc2ccccc21)c1nc(CN2CCCCC2)cs1 | -3.74% |
| O=C(NNc1cc(N2CCOCC2)nc(N2CCOCC2)n1)c1ccc(Cl)c(Cl)c1 | -10.6% |
| CC(C)(C)c1ccc(C(=O)NNc2cc(N3CCOCC3)nc(N3CCOCC3)n2)cc1 | 1.03% |
| O=C(CSc1nc2cc(Cl)ccc2o1)N1CCOCC1 | 0.49% |
| CCN1CCN(Cc2ccc(NC(=O)c3cc(NC(=O)c4ccc5n[nH]nc5c4)cc(OC)c3)cc2C(F)(F)F)CC1 | 12.9% |
| CCN1CCN(Cc2ccc(NC(=O)c3cc(NC(=O)c4ccno4)cc(OC)c3)cc2C(F)(F)F)CC1 | 66.3% |
| CC(=O)NCCC(=O)Nc1cccc(S(=O)(=O)N(C)c2ccccc2)c1 | -0.05% |
| Cc1ccccc1OCC(=O)N/N=C/c1ccccn1 | -4.77% |
| O=C(NC1(C(F)(F)F)NC(=O)N(C2CCCCC2)C1=O)C1CC1 (stereo unspecified) | -5.69% |
| CCOC(=O)c1c(C)[nH]c(N=Nc2cccc(C)c2)c1C | 15.8% |
| CCOC(=O)c1c(C)[nH]c(N=Nc2cc(C(=O)O)cc(C(=O)O)c2)c1C | -2.43% |
| COc1ccc(N2C(=O)/C(=C/c3cc(C)n(-c4ccc(C)cn4)c3C)C(=O)NC2=S)c(OC)c1 | 3.48% |

| Compound | inhibition |
| --- | --- |
| COc1cc(/C=N/OCC(=O)Nc2cc(C)on2)ccc1OCc1ccccc1 | -2.24% |
| COc1ccc(/C=N/OCC(=O)Nc2cc(C)on2)cc1OC | -6.14% |
| Cc1cc(NC(=O)C(Cl)(Cl)Cl)no1 | -0.63% |
| CSCC(=O)Nc1cc(C)on1 | 7.76% |
| CCCn1c(SCC(=O)Nc2ccccc2N2CCOCC2)nc2c1c(=O)n(C)c(=O)n2C | -9.47% |
| CN(CCOc1ccc(Cl)cc1)C(=O)C1CCN(C(=O)c2ccc(F)cc2)CC1 | -0.37% |
| CCC(NC(=O)c1cc(COc2cncc(Cl)c2)on1)c1ccc(C)cc1 (stereo unspecified) | 27.5% |
| CCC(NC(=O)c1cc(COc2cncc(Cl)c2)on1)c1ccncc1 (stereo unspecified) | 4.32% |
| COc1cccc(NC(=O)CN(C)C(=O)c2ccccc2Sc2ccccc2C#N)c1 | -24% |
| CCOC(=O)c1cc(NC(=O)c2ccccc2)c(=O)n2c1oc1ccccc12 | -3% |
| Oc1c(C(c2ccccn2)N2CCCCC2)cc(Cl)c2cccnc12 (stereo unspecified) | 3% |
| Oc1c(C(c2cccs2)N2CCN(c3ccccc3)CC2)ccc2cccnc12 (stereo unspecified) | 30.5% |
| COC(=O)Cc1ccc(NC(=S)N2CCC(Cc3ccccc3)CC2)cc1 | 6.07% |
| O=C(C1=C[C@H](c2coc3ccccc3c2=O)C[C@H](OCCCCO)O1)N1CCN(Cc2ccccc2)CC1 | 39.2% |
| CC(CC(=O)Nc1ccc(F)c([N+](=O)[O-])c1)c1ccccc1 (stereo unspecified) | -6.24% |
| CC(CC(=O)Nc1cc([N+](=O)[O-])ccc1Cl)c1ccccc1 (stereo unspecified) | 3.48% |
| CSCC[C@H](NC(=O)C1CCN(S(=O)(=O)c2ccc(C)cc2)CC1)C(=O)NCC1CCCO1 (stereo partly specified) | -8.31% |
| Cc1occc1-c1nnc(SCc2nnc(-c3ccc(Cl)cc3)o2)n1C | -6.71% |
| C[C@@H]1C[C@H]2[C@@H]3CCC4=CC(=O)C=C[C@]4(C)[C@@]3(F)[C@@H](O)C[C@]2(C)[C@H]1C(=O)CO | 18.9% |
| Cc1cccc(C)c1NC(=O)Cn1nnc(-c2ccc(CN3CCC(C)CC3)cc2)n1 | 5.96% |
| COC(=O)N/N=C\c1ccccc1OC/C=C/c1ccccc1 | 7.83% |
| CCOc1ccc(-c2cc(C)[n+](CCO)c(-c3ccc(OCC)cc3)c2)cc1 | 4.23% |
| CCOc1ccc(-c2cc(C)[n+](CCN3CCOCC3)c(-c3ccc(OCC)cc3)c2)cc1 | 12.3% |

| Compound | inhibition |
| --- | --- |
| COC(=O)/C(=C/Nc1ccccc1)[N+](=O)[O-] | -4.18% |
| Cc1ccc(NC(=O)CS(=O)CC(=O)N(CC(=O)NC2CCCC2)c2ccc3c(c2)OCCO3)cc1 (stereo unspecified) | -4.13% |
| CCn1c2ccccc2c2cc(CN3CCN(S(C)(=O)=O)CC3)ccc21 | 7.91% |
| COc1cccc(CNCc2ccc(OC)cc2OC)c1 | 1.71% |
| CCn1c2ccccc2c2cc(CN3CCN(S(=O)(=O)CC)CC3)ccc21 | 10.3% |
| COc1ccc(CNCc2ccc3ccccc3c2)c(OC)c1 | 12.2% |
| CCn1cc(C(=O)N2CCCC(CO)(Cc3ccccc3C)C2)cn1 (stereo unspecified) | 0.25% |
| COc1cc2oc(=O)ccc2cc1[C@H](O)[C@@H](O)C(C)(C)O | -11.1% |
| COc1ccc(-c2c[n+](CC(=O)c3ccccc3)c3n2CCCCC3)cc1 | 1.09% |
| COc1ccc(-c2c[n+]3c(n2-c2ccccc2)CCCCC3)cc1 | -4.08% |
| CC(C)NC(=O)NC(=O)COC(=O)c1ccc(OC(F)(F)F)cc1 | 14.2% |
| CSc1nn(-c2ccc(C(=O)OC(C(=O)NC(N)=O)C(C)C)cc2)c(=S)s1 (stereo unspecified) | 50.6% |
| O=C(CN1CCN(S(=O)(=O)c2cccc(F)c2)CC1)NCC1(N2CCOCC2)CCCCC1 | 6.01% |
| CC(C)(C)C(=O)Nc1cc(C(F)(F)F)ccc1-n1ccnc1 | -0.21% |
| Fc1ccc(-n2c(Cn3nnc4ccccc43)n[nH]c2=S)cc1 | -5.75% |
| COc1ccccc1NC(=O)c1ccc(NC(=O)CSc2nncn2C)cc1 | 7.82% |
| COc1ccccc1NC(=O)CSc1nnnn1C | -4.82% |
| COc1ccccc1NS(=O)(=O)c1ccc2ccccc2c1 | 7.83% |
| CC1CCc2sc(C(=O)NCc3ccccn3)cc2C1 (stereo unspecified) | 4.08% |
| O=C(Nc1cccc2ccccc12)c1ccc([N+](=O)[O-])cc1 | 5.16% |
| CCOC(=O)C1CCCCN1S(=O)(=O)c1cc2c(cc1C)NC(=O)CO2 (stereo unspecified) | -3.9% |
| CCN(C(=O)Cn1ccc(C(F)(F)F)n1)c1c(N)n(Cc2ccccc2)c(=O)[nH]c1=O | -10% |
